Where a name gives a salt, the structure may show the parent alone. In all, about 2,000 compounds were measured (“fractional viability relative to vehicle”: median about 0.92, lowest 2% from about 0.11 on). Many of the other results were omitted from the sample, so the lowest values are more common in it than they were.

The experiment concerns TYKNU. The experiment in a line: fractional viability relative to vehicle; TYKNU is a high-grade serous ovarian cancer line; higher = less growth inhibition. As to conditions: 72 h, genotype: OPA1 knockout (sgOPA1 #2). A digest of the protocol: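 TYKNU control cells or lentiCRISPRv2 knockout derivatives were plated at 500 cells per well in duplicate into drug-stamped 384-well plates holding a ~2100-compound library at 2 or 10 μM. Culture was in RPMI 1640 with 10% FBS at 37 °C in 5% CO2, with 72 h of drug treatment. Viability was measured by Cell Titer Glo luminescence, and the averaged duplicate treatment wells were normalised to duplicate control wells at the same plate position.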

As to `COc1nc(OCc2cccc(-c3ccccc3)c2C)ccc1CNCCNC(C)=O` [PD-1/PD-L1 inhibitor 2], the fractional viability reads like this: (2uM) 0.912; (10uM) 0.487.
`CC(C)(C)NCC(O)COc1cccc2c1CCC(=O)N2` (configuration not stated) [Carteolol HCl]: the fractional viability (2uM) turned out to be 0.973 and the fractional viability (10uM) was 0.93.
For the compound `O=C(O)c1ccc(-c2c[nH]c3ncc(-c4ccccc4)cc23)cc1C1CCCC1`, the fractional viability came to 0.98 (2uM) and 1.11 (10uM).
Turning to `COc1cc2c(NC3CCN(CC4CCCCC4)CC3)nc(N3CCCN(C(C)C)CC3)nc2cc1OCCCN1CCCCC1`, the fractional viability was 0.786 (2uM) and 0.0322 (10uM).
On the same counts, the results for `CCN1CCN(Cc2ccc(C(=O)Nc3ccc(C)c(Oc4ccc5c(c4)CC(=O)N5)c3)cc2C(F)(F)F)CC1` are 0.782 and 0.462.
Compound `CCCCc1oc2ccccc2c1C(=O)c1cc(I)c(OCCN(CC)CC)c(I)c1` [Amiodarone HCl] yielded a fractional viability (2uM) of 0.994 and a fractional viability (10uM) of 0.867.
In the case of `Cc1[nH]c(/C=C2\C(=O)Nc3ccc(S(=O)(=O)N(C)c4cccc(Cl)c4)cc32)c(C)c1C(=O)N1CCN(C)CC1`, the fractional viability runs as follows: (2uM) 1.37; (10uM) 0.133.
The corresponding values for `COc1ccc([C@H]2CNC(=O)C2)cc1OC1CCCC1` [S- (+)-Rolipram] are 1.2 and 1.04.
In the case of `CNC1CCC(N(Cc2cccc(-c3ccncc3)c2)C(=O)c2sc3ccccc3c2Cl)CC1` (configuration not stated) [Smoothened Agonist (SAG) HCl], the fractional viability is, setting by setting: (2uM) 0.918; (10uM) 0.259.
The corresponding values for `CS(=O)(=O)CCNCc1ccc(-c2ccc3ncnc(Nc4ccc(OCc5cccc(F)c5)c(Cl)c4)c3c2)o1` are 1.05 and 0.369.
As to `Cc1cc(Nc2ccc(NC(=O)c3ccc(Nc4ccnc5ccccc45)cc3)cc2)nc(N)n1`, the fractional viability reads like this: (2uM) 0.043; (10uM) 0.0318.
On the same counts, the results for `CNCc1ccc(-c2cc(-c3nc(-c4ccc(S(=O)(=O)C(C)C)cc4)cnc3N)on2)cc1` are 0.792 and 0.849.
As to `CC(C)C[C@H](NP(=O)(O)O[C@@H]1O[C@@H](C)[C@H](O)[C@@H](O)[C@H]1O)C(=O)N[C@@H](Cc1c[nH]c2ccccc12)C(=O)O` [Phosphoramidon Disodium Salt], the fractional viability amounted to 0.899 (2uM) and 0.879 (10uM).
On the same counts, the results for `CCCCCCCCCCCCCCCCn1cc[n+](Cc2ccccc2)c1C` are 0.363 and 0.0434.
The corresponding values for `COc1ccc(-c2nc(N3CCOCC3)c3sc(CN(C)c4ncc(C(=O)NO)cn4)cc3n2)cn1` are 0.118 and 0.115.
On the same counts, the results for `O=C(O)C(S)=Cc1c[nH]c2ccc(F)cc12` are 0.79 and 0.825.
Compound `CN(CC(=O)N(Cc1ccc(C2CCCCC2)cc1)c1ccc(C(=O)O)cc1)S(=O)(=O)c1c(F)c(F)c(F)c(F)c1F` came in with a fractional viability (2uM) of 0.662 and a fractional viability (10uM) of 0.0586.
The corresponding values for `OCCOc1ccc(/C(=C(/CCCl)c2ccccc2)c2ccccc2)cc1` [Ospemifene] are 0.854 and 0.735.
The corresponding values for `C[C@H](Nc1ncnc2[nH]cnc12)c1cc2ccc(F)cc2nc1-c1ccccn1` are 0.879 and 0.836.
The corresponding values for `CCN(CC)CCCC(C)Nc1c2ccc(Cl)cc2nc2ccc(OC)cc12` (configuration not stated) [Quinacrine 2HCl] are 0.837 and 0.105.
`COc1ncc(-c2ccc3nccc(-c4ccnnc4)c3c2)cc1NS(=O)(=O)c1ccc(F)cc1F` returned a fractional viability (2uM) of 0.354 and a fractional viability (10uM) of 0.0636.
On the same counts, the results for `COc1ccc2c(c1)CCC1C2CCC2(C)C(NCCCCCCN3C(=O)C=CC3=O)CCC12` (configuration not stated) are 0.747 and 0.738.
The corresponding values for `[I-].[K+]` [Potassium Iodide] are 1.07 and 0.971.
`NC[C@@](O)(c1ccc(Cl)cc1)c1ccc(-c2cn[nH]c2)cc1` showed a fractional viability (2uM) of 0.858 and a fractional viability (10uM) of 0.87.
On the same counts, the results for `CCN1CCN(Cc2ccc(Nc3ncc(F)c(-c4cc(F)c5nc(C)n(C(C)C)c5c4)n3)nc2)CC1` are 0.602 and 0.0904.
The corresponding values for `NC(=O)c1ccc(N(C(N)=O)c2c(F)cccc2F)nc1-c1ccc(F)cc1F` are 1.19 and 1.05.
The corresponding values for `C=C1/C(=C\C=C2/CCC[C@]3(C)[C@@H]([C@H](C)CCCC(C)(C)O)CC[C@@H]23)C[C@@H](O)C[C@@H]1O` [Calcitriol] are 0.965 and 0.937.
For `C[C@H](NC(=O)CCc1nc2ccccc2c(=O)[nH]1)c1ccccc1`, the fractional viability (2uM) was 0.861 and the fractional viability (10uM) stood at 0.876.
On the same counts, the results for `CC1(C)CC[C@]2(NC(=O)C(C)(F)F)CC[C@]3(C)[C@H](C(=O)C=C4[C@@]5(C)C=C(C#N)C(=O)C(C)(C)[C@@H]5CC[C@]43C)[C@@H]2C1` [Omaveloxolone (RTA-408)] are 0.166 and 0.0407.
The corresponding values for `O=C(c1ccc(C(=O)N2CCC(N3CCCC3)CC2)c(Nc2ccccc2)c1)N1CCC(N2CCCC2)CC1` are 0.924 and 0.857.
On the same counts, the results for `CNc1nc(Nc2cn(C(C)(C)C#N)nc2C)ncc1C(F)(F)F` are 0.801 and 0.885.
In the case of `NNC(=O)c1ccncc1` [Isoniazid], the fractional viability runs as follows: (2uM) 1.01; (10uM) 1.08.
In the case of `COc1cc2/c(=N/c3ccc(Br)cc3F)nc[nH]c2cc1OCC1CCN(C)CC1` [Vandetanib (ZD6474)], the fractional viability is, setting by setting: (2uM) 1.31; (10uM) 0.638.
Take `CC(C)(Cc1ccc2ccccc2c1)NC[C@@H](O)COc1cccc(Cl)c1C#N`: the fractional viability runs as follows: (2uM) 1.06; (10uM) 0.0653.
For `N#C/C(=C\c1ccc(O)c(O)c1)C(=O)NCc1ccccc1` [AG-490 (Tyrphostin B42)], the fractional viability by setting is: (2uM) 1.03; (10uM) 1.08.
As to `NC(=O)c1cccc2[nH]c(-c3ccc(C4CCCN4)cc3F)nc12` (configuration not stated), the fractional viability is 0.735 (2uM) and 0.788 (10uM).
The corresponding values for `COc1cc2c(Oc3ccc4[nH]c(C)cc4c3F)ncnc2cc1OCCCN1CCCC1` [Cediranib (AZD2171)] are 1.1 and 0.181.
With `O=C(NNc1nc2cc(F)ccc2n2cccc12)c1cnccn1`, the fractional viability reads like this: (2uM) 0.576; (10uM) 0.643.
In the case of `COC(=O)c1ccc2c(c1)[nH]c1ncnc(NCCCN3CCCCC3)c12`, the fractional viability runs as follows: (2uM) 0.785; (10uM) 0.985.
Consider `O=C(NO)c1cccc(C(=O)NCCc2ccccc2)c1`, for which the fractional viability came out at 0.926 (2uM) and 0.933 (10uM).
As to `CC(C)C[C@H](NC(=O)[C@H](CCc1ccccc1)NC(=O)CN1CCOCC1)C(=O)N[C@@H](Cc1ccccc1)C(=O)N[C@@H](CC(C)C)C(=O)[C@@]1(C)CO1` [Carfilzomib (PR-171)], the fractional viability (2uM) worked out at 0.0962 and the fractional viability (10uM) came to 0.146.
The corresponding values for `C=CC(=O)Nc1cccc(Nc2nc(Nc3ccc(N4CCN(C(C)=O)CC4)cc3OC)ncc2C(F)(F)F)c1` are 0.781 and 0.431.
In the case of `CN(C)Cc1cccc(N=C(c2ccccc2)c2c(O)[nH]c3cc(C(=O)N(C)C)ccc23)c1`, the fractional viability reads like this: (2uM) 1.13; (10uM) 0.78.
On the same counts, the results for `C[C@H](CCC(=O)NCCS(=O)(=O)O)[C@H]1CC[C@H]2[C@@H]3[C@@H](O)C[C@@H]4C[C@H](O)CC[C@]4(C)[C@H]3CC[C@]12C` [Sodium Tauroursodeoxycholate (TUDC)] are 0.832 and 0.834.
On the same counts, the results for `CCNC(=O)C#Cc1ccc2c(C(=Nc3ccc(CN(C)C)cc3)c3ccccc3)c(O)[nH]c2c1` are 0.276 and 0.0913.
The corresponding values for `Cc1ccc(CNc2ncnc3ccc(-c4ccc(CO)o4)cc23)o1` are 0.989 and 1.02.
`Cc1cc(C)cc(C(=O)NOCCCCCC(=O)NO)c1`: the fractional viability is, setting by setting: (2uM) 0.355; (10uM) 0.188.
On the same counts, the results for `O=C(NCc1ccncc1)C12CC3CC(C1)CC(c1ccc(Cl)cc1)(C3)C2` are 1.06 and 0.861.
On the same counts, the results for `COc1ccc([C@@H]2CC(=O)c3c(O)cc(O[C@@H]4O[C@H](CO)[C@@H](O)[C@H](O)[C@H]4O[C@@H]4O[C@@H](C)[C@H](O)[C@@H](O)[C@H]4O)cc3O2)cc1O` [Neohesperidin] are 1.11 and 0.888.
With `CC(=O)Nc1ccccc1` [Acetanilide], the fractional viability runs as follows: (2uM) 0.946; (10uM) 0.905.
As to `C[C@@]1(c2cc(-c3cncnc3)c(F)cc2F)CCSC(N)=N1`, the fractional viability runs as follows: (2uM) 1.12; (10uM) 0.948.
On the same counts, the results for `N#CC(=C(/N)Sc1ccccc1N)/C(C#N)=C(\N)Sc1ccccc1N` are 1.36 and 1.25.
Regarding `COCC[n+]1c2c(n(Cc3cnccn3)c1C)C(=O)c1ccccc1C2=O` [YM155 (Sepantronium Bromide)], the fractional viability reads like this: (2uM) 0.06; (10uM) 0.0555.
In the case of `CCCCC(C=O)NC(=O)C(CC(C)C)NC(=O)C(CC(C)C)NC(C)=O` (configuration not stated), the fractional viability is, setting by setting: (2uM) 0.8; (10uM) 0.939.
On the same counts, the results for `CN(NC(=O)CC(=O)NN(C)C(=S)c1ccccc1)C(=S)c1ccccc1` [Elesclomol (STA-4783)] are 0.0864 and 0.107.
As for `CNS(=O)(=O)Nc1nccc(Cc2c(C)c3ccc(Oc4ncccn4)cc3oc2=O)c1F`, the fractional viability runs as follows: (2uM) 0.508; (10uM) 0.376.
On the same counts, the results for `C[C@H](NC(=O)/C(C#N)=C/c1cccc(Br)n1)c1ccccc1` are 0.867 and 0.0926.
The corresponding values for `NC(=O)c1cnc2[nH]ccc2c1N[C@@H]1[C@@H]2CC3C[C@H]1C[C@@](O)(C3)C2` are 0.989 and 1.
Take `C=CC(=O)Nc1cc(Nc2nccc(-c3cn(C)c4ccccc34)n2)c(OC)cc1N(C)CCN(C)C`: the fractional viability came out at 0.766 (2uM) and 0.0725 (10uM).
On to `Cn1nnc(-c2ccc3c(c2)[nH]c2nc(Cc4ccccc4)nc(NC4CCC(N)CC4)c23)n1` (configuration not stated), for which the fractional viability is 1.01 (2uM) and 0.765 (10uM).
The corresponding values for `CCCCCCCc1ccc(CCc2cccc(O)c2C(=O)O)cc1` are 0.96 and 0.73.
On the same counts, the results for `COc1cc(-c2cc(-c3ccc(N4CCNCC4)cc3)cnc2C)cc(OC)c1OC` are 0.878 and 0.835.
On the same counts, the results for `CCCCN1CCCC[C@H]1C(=O)Nc1c(C)cccc1C` [Levobupivacaine HCl] are 1.06 and 0.949.
Consider `COc1cc2nc(N3CCN(C(=O)C4CCCO4)CC3)nc(N)c2cc1OC` (configuration not stated) [Terazosin HCl], for which the fractional viability by setting is: (2uM) 1.14; (10uM) 1.15.
The corresponding values for `O=C(c1cc(Cc2n[nH]c(=O)c3ccccc23)ccc1F)N1CCN(C(=O)C2CC2)CC1` are 1.03 and 0.936.
`Cc1cc(/N=N/c2ccc(S(=O)(=O)Nc3ccccn3)cc2)c(N)cc1O`: the fractional viability came to 0.89 (2uM) and 0.64 (10uM).
`Cc1nn(-c2ccccc2)c(C)c1C=NN1CCN(Cc2ccccc2)CC1`: the fractional viability runs as follows: (2uM) 0.946; (10uM) 0.905.
`Nc1cccc2c1C(=O)N(C1CCC(=O)NC1=O)C2=O` (configuration not stated) [Pomalidomide] showed a fractional viability (2uM) of 1.18 and a fractional viability (10uM) of 1.05.
With `CC[C@H]1OC(=O)[C@H](C)[C@@H](O[C@H]2C[C@@](C)(OC)[C@@H](O)[C@H](C)O2)[C@H](C)[C@@H](O[C@@H]2O[C@H](C)C[C@H](N(C)C)[C@H]2O)[C@](C)(O)C[C@@H](C)C(=O)[C@H](C)[C@H]2OC(=O)O[C@@]21C` [Erythromycin Cyclocarbonate], the fractional viability by setting is: (2uM) 0.834; (10uM) 0.883.
The corresponding values for `CC(=O)[C@@]1(O)CC[C@H]2[C@@H]3CCC4=CC(=O)CCC4=C3[C@@H](c3ccc(N(C)C)cc3)C[C@@]21C` [Ulipristal] are 0.841 and 1.07.
Turning to `CC1(C)CCC2=C(O1)c1ccccc1C(=O)C2=O` [Beta-Lapachone], the fractional viability runs as follows: (2uM) 0.202; (10uM) 0.0483.

These data come from the supplement of paper PMC5919970.
